The results in this text go back to PubChem BioAssay AID720509 (The Scripps Research Institute Molecular Screening Center, 2013).

The inhibition is the change of the read-out against control, counted positive when it falls.

About 760 (0.21%) of roughly 370,000 compounds were called active. The full list was thinned out, with actives kept by preference. Values without a mark were called inactive.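 Rule for the calls: active = inhibition above a per-campaign cutoff: mean of compounds within control limits plus 3 SD (cut at about 15% in these data); inactive = the rest.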

Chain of Fibrinogen beta chain (Homo sapiens) (P02675 whole entry, looked up): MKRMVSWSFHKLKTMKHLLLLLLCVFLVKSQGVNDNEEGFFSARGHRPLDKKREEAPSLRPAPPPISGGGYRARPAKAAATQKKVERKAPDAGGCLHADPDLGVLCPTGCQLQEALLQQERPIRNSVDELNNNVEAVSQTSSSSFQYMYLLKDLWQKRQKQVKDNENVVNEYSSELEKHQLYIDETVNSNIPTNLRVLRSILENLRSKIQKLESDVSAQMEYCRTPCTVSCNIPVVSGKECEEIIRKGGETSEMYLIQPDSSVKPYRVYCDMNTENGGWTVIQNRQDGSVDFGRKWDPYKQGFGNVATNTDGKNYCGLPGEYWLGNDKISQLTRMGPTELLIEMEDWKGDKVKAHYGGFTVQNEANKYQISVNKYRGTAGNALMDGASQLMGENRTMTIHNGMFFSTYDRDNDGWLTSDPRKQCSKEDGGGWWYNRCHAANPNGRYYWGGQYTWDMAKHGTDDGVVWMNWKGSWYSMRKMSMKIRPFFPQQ

The test has as its target Fibrinogen beta chain (Homo sapiens) (UniProt P02675). Kind of test: inhibitors of Tn6 peptide binding to fibrin DD(E), primary screen, biochemical, fluorescence polarization, human fibrin, Tn6 probe (AID 720509).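 Note: 0% = median of all compound wells on the plate and 100% = blocking peptide control.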 To be noted: Fibrin DD(E) TRITC-Tn6 fluorescence polarization displacement; at 8.3 µM; active compounds read high.
For `CC(C)Oc1cc(F)ccc1-c1cc(C(=O)Nc2cccc(Cl)c2)[nH]n1`, the inhibition is -6.05%.

For the molecule `COc1ccc(NS(=O)(=O)c2cc3c(cc2C)N(C(C)=O)CCO3)cc1`, the inhibition was -0.74%.

`C=CC(COCc1ccccc1)N(CC(=O)OC)S(=O)(=O)c1cc(Br)ccc1OC` (stereo not drawn): the inhibition is -3.84%.

On to `O=C(Nc1ccc(Cl)cc1)Nc1ccc(Oc2cccnc2)nc1`, for which the inhibition is -12.2%.

As for `COC(=O)C1CN(Cc2cn(Cc3ccc(F)cc3)nn2)CCS(=O)(=O)N1Cc1ccc(Cl)cc1` (stereo not drawn), the inhibition was 10.6%.

Take `COc1ccccc1C(=O)COC(=O)CSCC(=O)Nc1cc(C)on1`: the inhibition is 0.48%.

For the molecule `CSc1ccccc1NC(=O)c1cnc2sc(C)cn2c1=O`, the inhibition is 7.27%.

On to `COc1cc(NC(=S)NNC(=O)CC(C)C)c(OC)cc1Cl`, for which the inhibition is 9.57%.

Take `Cc1cc2cc(CNC(=O)c3cccs3)ccc2[nH]1`: the inhibition is -2.34%.

Turning to `COCCNc1nc2nonc2nc1N(C)Cc1ccc(C)cc1`, the inhibition was -1.67%.

On to `CCCCNC(=O)Nc1c(C)cc(SC#N)cc1C`, for which the inhibition was -1.9%.

Turning to `COc1ccc(Nc2nc(-c3cccnc3)nc3ccccc23)cn1`, the inhibition was 15.3% (active).

With `COc1ccc(C(=O)C2CCCN(S(=O)(=O)c3cccc(C)c3)C2)c(C)c1` (stereo not drawn), the inhibition was -7.45%.

Consider `O=C(NCC(F)(F)F)c1ccc(S(=O)(=O)NCCc2ccc3c(c2)OCCO3)cc1`, for which the inhibition was 0.28%.

Consider `COc1ccc(NC(=O)C2=NNC(=O)CC2)cc1S(=O)(=O)N1CCCCC1`, for which the inhibition was 3.03%.

As to `COc1ccc2c(c1)c1ncn(Cc3ccccn3)c(=O)c1n2C`, the inhibition was -7.12%.

In the case of `O=C(Cc1c(Cl)cccc1Cl)NC1CC1`, the inhibition was 6.01%.

For the molecule `Cc1sc2ncn(CC(=O)NCCCC(=O)N(C)Cc3ccccc3)c(=O)c2c1C`, the inhibition is 6.86%.

As to `COc1cc2c(cc1OC)C(C(=O)Nc1cc(C)c(OC)c(C)c1)CC(=O)N2` (stereo not drawn), the inhibition was 10.8%.

For the molecule `Cn1c(SCC(=O)NC2CCCCC2)nnc1-c1ccc(N)cc1`, the inhibition was 1.64%.

As to `CN(C)c1cccc(NC(=O)c2ccc(-c3ccc(F)c(F)c3)c3ccoc23)c1`, the inhibition is -0.65%.

Take `O=S(=O)(NCC1CN(S(=O)(=O)c2ccc3c(c2)OCCO3)C1)c1c(F)cccc1F`: the inhibition is 0.97%.

With `O=C1CCc2cc(S(=O)(=O)N3CCC(C(=O)NCc4ccccc4Cl)CC3)ccc2N1`, the inhibition is -0.95%.

As for `CCC1C(=O)NCCN1C(=O)c1ccc2nc(Cc3ccc(OC)cc3)oc2c1` (stereo not drawn), the inhibition was 15.8% (active).

As for `CCOC(=O)N1CCC(NC(=O)C(NS(=O)(=O)c2ccc3c(c2)CCN3C(=O)CC)C(C)C)CC1` (stereo not drawn), the inhibition is 0.83%.

As to `CCCNC(=O)c1cc(C2CCCN(C(=O)c3ccc4c(c3)CCO4)C2)on1` (stereo not drawn), the inhibition was 2.19%.

Consider `O=C(CN1C(=O)NC2(CCCCCC2)C1=O)NCc1cccs1`, for which the inhibition was -0.57%.

On to `C=CCNC(=S)N1CCN(CCN=Cc2c(C)[nH]n(-c3ccc([N+](=O)[O-])cc3)c2=O)CC1`, for which the inhibition was -4.37%.

Turning to `COc1c(C)cc(C(O)c2ncc(-c3cccc(C(F)(F)F)c3)[nH]2)cc1C` (stereo not drawn), the inhibition is 8.36%.

In the case of `O=C(NCc1nnc(SCC(=O)N2CCCCCC2)o1)c1ccc(F)cc1`, the inhibition is 4%.

`COCCN(Cc1nc(-c2ccc(C(F)(F)F)cc2)no1)C(C)C`: the inhibition was -5.72%.

As to `COc1ccc(C)cc1NC(=S)Nc1ccccc1SC`, the inhibition was -8.72%.

On to `O=c1[nH]n(-c2ccc([N+](=O)[O-])cc2)c(=O)c2ccccc12`, for which the inhibition was 27.3% (active).

On to `CC[C@@H]1CC2=C(C(=O)OC(C)(C)O2)[C@@H](CC)O1`, for which the inhibition was -4.34%.

Take `O=C(NCc1ccccc1Cl)C1CCN(c2ncnc3c2nc2n3CCCCC2)CC1`: the inhibition was -4.73%.

Consider `CC(C)NC(=O)c1ccccc1S(=O)c1ccccc1C#N` (stereo not drawn), for which the inhibition is -6.4%.

For `Cc1ccc(CNC(=O)Cc2cn(C)c3ccccc23)cc1`, the inhibition is -3.12%.

Consider `O=C(NC1CCCCC1)c1ccc(CNc2c(N3CCOCC3)c(=O)c2=O)cc1`, for which the inhibition is -6.33%.

Regarding `COc1ccc(CCNC(=O)C(=O)NCC2CCCN2S(=O)(=O)c2cccs2)cc1OC` (stereo not drawn), the inhibition was -8.21%.

Turning to `CCCCNC(=O)OC1CC2CC1[C@H]1CCCCN1C2=O` (stereo partly drawn), the inhibition is -8.63%.

Regarding `COC(=O)C1=C(C)N(c2ccc(C)cc2)/C(=C/c2ccc(O)cc2)C1=O`, the inhibition was 1.49%.

In the case of `O=C(CCN1C(=O)[C@H]2CC=CC[C@H]2C1=O)NCc1nc(-c2ccccc2)no1`, the inhibition is 1.52%.

As to `Cc1nnsc1S(=O)(=O)Cc1ccccc1Cl`, the inhibition was 16.3% (active).

In the case of `CC(=O)n1cc([C@@H]2C=C(C(=O)N3CCN(Cc4ccc5c(c4)OCO5)CC3)O[C@H](OCc3ccc(CO)cc3)C2)c2ccccc21`, the inhibition is 3.52%.

`CC(C)(C)OC(=O)C[C@@H]1C/C=C\C[C@@H](CC(=O)N[C@@H](CO)Cc2ccccc2)C(=O)N2CCC[C@H]2COC1=O`: the inhibition is -2.9%.

As to `CCC1CCCCN1S(=O)(=O)Cc1ccccc1Cl` (stereo not drawn), the inhibition was -7.39%.

`Cc1c(C(=O)NCCCc2ccccc2)cccc1[N+](=O)[O-]`: the inhibition was 7.53%.

Turning to `CCOCC(=O)NCc1ccc2c(c1)cc(C)n2C`, the inhibition was 22.7% (active).

As to `Cc1ccc2c(c1)N(CC(=O)NCCCN1CCCCC1)C(=O)c1cccnc1O2`, the inhibition is -7.1%.

Consider `O=C(c1ccc2c(c1)N(Cc1ccc(F)cc1)C(=O)CS2)N1CCOCC1`, for which the inhibition was -0.8%.

Turning to `C=C(C)CSc1nnc(-c2ccc(C)cc2)n1N`, the inhibition was 2.43%.

In the case of `Cc1ccc(-c2nn(-c3ccccc3)cc2/C=C/C(=O)Nc2cccc(S(N)(=O)=O)c2)cc1`, the inhibition is 52% (active).

In the case of `CC1(C)C(C=C(Cl)Cl)C1C(=O)NC(O)C(=O)c1ccccc1` (stereo not drawn), the inhibition is 14.5%.

Regarding `Cc1cc(=O)oc(C)c1C(=O)Nc1cnc2ccccc2c1`, the inhibition was -3.11%.

With `CN1CCN(C(=O)c2ccc(-c3cc4nc(NCc5cccnc5)n(C)c(=O)c4s3)cc2)CC1`, the inhibition was -11.9%.

As for `Oc1ccc(N=Cc2sc3ccccc3c2Cl)cc1`, the inhibition was 36.1% (active).

Regarding `Cc1c(C(=O)N(C)CCc2cnn(C)c2)oc2c(F)cccc12`, the inhibition was 3.62%.

For the molecule `O=C(NCCNc1ccccc1[N+](=O)[O-])c1ccccc1F`, the inhibition was 16.1% (active).
